Measurements taken from PubChem BioAssay AID793 (The Scripps Research Institute Molecular Screening Center, 2007).
Among all 140,000 compounds or so, about 1,400 (1%) were called active. The entries come from a sample that favours actives as a whole. Unmarked numbers belong to inactive results. Rule as the data show it: active = inhibition above about 17%; inactive = the rest.

Target: Neuropeptide Y receptor type 2 (Homo sapiens) (UniProt P49146)
Assay: NPY-Y2 receptor antagonists, primary screen, cell-based (AID 793);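 also: 0% = vehicle with agonist challenge and 100% = reference antagonist with challenge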
Details: NPY-Y2 expressing cells, antagonist mode; at 2.7 µM; active compounds read high

Chain of Neuropeptide Y receptor type 2 (Homo sapiens) (P49146 whole entry, looked up): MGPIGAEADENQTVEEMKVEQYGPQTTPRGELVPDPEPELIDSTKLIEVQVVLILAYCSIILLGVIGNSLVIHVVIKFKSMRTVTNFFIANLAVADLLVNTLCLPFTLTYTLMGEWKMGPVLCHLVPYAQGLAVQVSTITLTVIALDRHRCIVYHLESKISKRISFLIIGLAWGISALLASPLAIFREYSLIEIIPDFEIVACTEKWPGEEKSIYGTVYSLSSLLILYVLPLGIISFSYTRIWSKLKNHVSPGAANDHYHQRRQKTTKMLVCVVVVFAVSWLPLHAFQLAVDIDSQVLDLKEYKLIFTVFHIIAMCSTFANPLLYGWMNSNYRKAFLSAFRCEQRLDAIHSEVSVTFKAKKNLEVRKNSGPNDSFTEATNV

Structure (SMILES) | inhibition
Cc1cc(Oc2ccc(Cl)cc2)nc(SCC(=O)c2ccccc2)n1 | 48.6% (active)
COc1ccc(/C=C(/CC(=O)Nc2ccc(C)cc2)c2nc3ccccc3s2)cc1 | 3.93%
C/C(=N\Nc1ncc(Cl)cc1Cl)c1ccc(S(=O)(=O)NCc2ccco2)cc1 | 2.79%
COc1cc(C(=O)Nc2oc(-c3ccccc3)c(-c3ccccc3)c2C#N)cc(OC)c1OC | 0.05%
CCOC(=O)Cc1csc(SCC(=O)NC(C)C23CC4CC(CC(C4)C2)C3)n1 (stereo unspecified) | 5.04%
COc1ccc(CCNC(=O)CSc2nnc(-c3cccc(F)c3)o2)cc1OC | -1.35%
CCOC(=O)c1ccc(N/C(=N/S(=O)(=O)c2ccccc2)c2ccccc2)cc1 | 0.02%
COc1ccc(NC(=O)c2cccc(NC(=O)c3ccco3)c2)c(OC)c1 | 3.21%
CN(C)CCNC(=O)/C(=C/c1cccc([N+](=O)[O-])c1)NC(=O)c1ccccc1 | 1.28%
CC(Nc1nc(N2CCCC2)nc2ccccc12)c1ccccc1 (stereo unspecified) | 54.6% (active)
CCCc1[nH]nc2c1C(c1c(C)nn(-c3ccccc3)c1Cl)C(C#N)=C(N)O2 (stereo unspecified) | 0.27%
CC(C)C(c1nnnn1CCc1ccccc1)N1CCN(C(=O)c2ccco2)CC1 (stereo unspecified) | 3.59%
Cc1ccc(-n2nc3c(c2NC(=O)CCC2CCCCC2)CS(=O)C3)cc1 (stereo unspecified) | 6.05%
Cc1ccc(NC(=O)NC(=O)CSc2nnc(-c3ccc(OC(F)F)cc3)n2N)c(C)c1 | 0.74%
O=C(CNC(=O)C(c1ccccc1)c1ccccc1)N/N=C\c1ccc2c(c1)OCO2 | 9.72%
CCOC(=O)c1c(C)n(C)c2ccc(OC)c(NS(=O)(=O)CC)c12 | -1.01%
COc1ccc2c(c1)C(C)=CC(C)(C)N2C(=O)Nc1ccccc1 | 0.85%
CCCCN(CC)C(=S)Nc1ccc2nc3n(c(=O)c2c1)CCCCC3 | 3.37%
COc1cc2c3c(c1)/C(=C1/SC(=S)NC1=O)C(=O)N3C(C)(C)C=C2C | -1.35%
O=C(CCN1C(=O)c2ccccc2C1=O)Nc1ccncc1 | 1.5%
O=C(Oc1ccccc1)Oc1ccc2c(c1)oc(=O)c1ccccc12 | 23.1% (active)
COc1ccccc1Nc1ncnc2c1oc1ccccc12 | 19.4% (active)
CCS(=O)(=O)n1nc(-c2ccccc2)nc1SCc1ccccc1 | 11.5%
O=C(NC(Nc1nc2ccc([N+](=O)[O-])cc2s1)(C(F)(F)F)C(F)(F)F)c1ccccc1 | 29.6% (active)
O=C(OC1CCOC1=O)c1cccc(S(=O)(=O)Nc2ccc(F)cc2)c1 (stereo unspecified) | 2.56%
c1ccc2c(c1)OCC(CNc1ncnc3nc[nH]c13)O2 (stereo unspecified) | -0.22%
